Compounds with a hit are over-represented: about 17% of the library has one in this group of screens.
HT1080 IDH1KD tx – toxicity to HT-1080 IDH1 knockdown cells (counter line); HT-1080 IDH1 knockdown viability, ATP luminescence, 48 h; 360,000 compounds, 2% hits; Potency, µM (titrated, usually from 46.1 µM), hits mostly cytotoxic
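% activity derives from luminescence (CellTiter-Glo), normalised to DMSO and no-cell wells. HT-1080-IDH1KD cells, 750/well, had 48 h compound exposure at 37 °C.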
DT40 TDP1 CPT – growth inhibition of DT40 Tdp1-/-;hTDP1 cells with camptothecin (screen for TDP1 inhibitors). chicken DT40 Tdp1-/-;hTDP1 cells + 20 nM CPT, ATP luminescence, 48 h. Potency, µM (series often up to 46.2 µM), most hits filed as inhibitors. 420,000 compounds, 12% hits; further: nearly all actives have a fitted effect of over 55% in size
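Cell growth measured by CellTiter-Glo luminescence after a minimum 48 h, 37 C compound exposure with 20 nM CPT in Tdp1-knockout DT40 cells stably expressing hTDP1, seeded 400/well; qHTS titration format.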
TDP1 cell noCPT – qHTS for Inhibitors of human tyrosyl-DNA phosphodiesterase 1 (TDP1): qHTS in cells in absence of CPT; DT40 Tdp1-/- hTDP1 cells, no CPT, ATP luminescence, 48 h; AID 686978, 2013; 420,000 compounds, 15% hits; Potency, µM (titrated, usually from 46.2 µM), most hits filed as inhibitors; further: nearly all actives have a fitted effect of over 55% in size
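Compound effects on proliferation are scored in DT40 Tdp1-/-;hTDP1 cells in the absence of CPT. ATP levels (CellTiter-Glo luminescence) are recorded after a ≥48 hr, 37 °C incubation.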
HT1080NT lethal – kills 2HG-producing HT-1080-NT fibrosarcoma cells; HT-1080-NT fibrosarcoma viability, CellTiter-Glo ATP luminescence, 48 h; Potency, µM (top dose mostly 46.1 µM), most hits filed as cytotoxic; 360,000 compounds, 1.6% hits; AID 686970;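 further: NT is the 2HG producing partner of a matched IDH1 knockdown line; nearly all actives have a fitted effect of over 55% in size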
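Viability by CellTiter-Glo luminescence after 48 h compound exposure at 37C of HT-1080-NT cells (750/well, RPMI, 5% FBS). % activity scaled between DMSO wells and medium-only wells, then curve-fitted and categorized by curve class.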
HepG2 tox-1 – counter-screen for TGF-b inhibitors: cytotoxicity in HepG2 cells; AID 588856; 410,000 compounds, 0.76% hits; Potency, µM (doses to about 46.1 µM), usual class: cytotoxic; HepG2 CAGA-GFP viability, ATP luminescence, 18 h
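HepG2 CAGA-GFP cells (1000/well, DMEM with 1% FBS) received compound, then TGF-beta at 500 pg/mL final, and were incubated 18 hours at 37 degrees C. Viability was read by CellTiter-Glo luminescence. Media-only wells were set as complete cell-killing and DMSO as no toxicity.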
TGFb inhibitor – blocks TGF-b signaling; HepG2 CAGA-GFP TGF-b/SMAD3 reporter, GFP fluorescence, 18 h; TGF-beta stimulated, 500 pg/mL final; Potency, µM (titrated, usually from 46.1 µM), usual class: inhibitors; 410,000 compounds, 1.2% hits; AID 588855; further: nearly all actives have a fitted effect of over 65% in size
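Inhibition was scored as loss of TGF-beta-induced (500 pg/mL final, 18 hours, 37 degrees C) GFP in HEPG2 cells carrying a CAGA-GFP reporter, in DMEM with 1% FBS. Well GFP was summed per cell; Activity was normalised to unstimulated and stimulated DMSO wells, then concentration-response fitting.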
TGFb confirm – confirmation of TGF-b signaling inhibitors in HepG2 reporter cells. 1,600 compounds, 63% hits. Potency, µM (doses to about 46.1 µM), hits mostly inhibitors. shares compounds with TGFb inhibitor. AID 720534. HepG2 CAGA-GFP TGF-b reporter, GFP fluorescence, 18 h; cells stimulated with TGF-beta, 500 pg/mL; further: nearly all actives have a fitted effect of over 65% in size
HepG2 tox-2 – HepG2 cytotoxicity, TGF-b inhibitor counterscreen | shares compounds with TGFb inhibitor | HepG2 CAGA-GFP viability, ATP luminescence, 18 h; cells stimulated with TGF-beta, 500 pg/mL | 1,600 compounds, 27% hits | Potency, µM (titrated, usually from 46.1 µM), actives largely listed as inhibitors | AID 720535; further: nearly all actives have a fitted effect of over 70% in size
CCL64 TGFb inh – TGF-b inhibition, CCL64 orthogonal assay. shares compounds with TGFb inhibitor. CCL64 CAGA-GFP reporter, TGF-b stimulated, GFP fluorescence, 18 h. Potency, µM (titrated, usually from 46.1 µM), most hits filed as inhibitors. 1,600 compounds, 41% hits; further: nearly all actives have a fitted effect of over 65% in size
TGFb COP inh – blocks TGF-b signaling in HepG2 COP reporter. shares compounds with TGFb inhibitor. HepG2 COP-GFP TGF-b reporter, GFP fluorescence, 18 h; cells stimulated by added recombinant TGF-beta. Potency, µM (doses to about 46.1 µM), most hits filed as inhibitors. 1,600 compounds, 3% hits. AID 720537; further: nearly all actives have a fitted effect of over 70% in size
Hits are given with their value; . = inactive; ? = inconclusive; / = not tested or not shown. The call rests on the fitted dose curve; in most records, active means well fitted curve in the direction sought with a large enough effect; inconclusive means small, poorly fitted or top-dose-only effect, or another doubt; inactive means no such curve, though single readings can be large; an effect the other way counts as inactive or inconclusive.

SMILES	HT1080 IDH1KD tx	DT40 TDP1 CPT	TDP1 cell noCPT	HT1080NT lethal	HepG2 tox-1	TGFb inhibitor	TGFb confirm	HepG2 tox-2	CCL64 TGFb inh	TGFb COP inh
CC(=O)NC(c1ccc(F)c(F)c1)c1nc(-c2cc3ccccc3o2)cs1 (stereo unspecified)	.	.	?	.	.	.	/	/	/	/
Cc1ccc(NC(=O)CSc2nn(-c3ccc(Cl)cc3)c(=S)s2)cc1S(=O)(=O)N(C)C	?	9.2µM	?	.	.	?	?	?	.	.
NC(=S)N/N=C/c1ccccc1[N+](=O)[O-]	.	.	.	.	.	.	/	/	/	/
CCCCNC(=O)NC1(C(F)(F)F)Oc2ccccc2O1	.	.	?	.	.	.	/	/	/	/
COc1ccc(S(=O)(=O)n2nc(-c3ccc(Cl)cc3)cc2N)cc1	18.4µM	?	?	18.4µM	.	12.6µM	?	?	?	.
Cc1ccccc1CN(CC(=O)Nc1cccc([N+](=O)[O-])c1)S(=O)(=O)c1ccc(Cl)cc1	.	?	?	?	.	11µM	10µM	?	2.3µM	.
O=C(NCc1cccc(Cl)c1)c1ccc(S(=O)(=O)N2CCCCC2)cc1	.	.	?	.	.	.	/	/	/	/
CC(C)(C)C(=O)N1CCN(c2ccc(NC(=O)c3ccc([N+](=O)[O-])o3)cc2)CC1	5.2µM	2.6µM	6.5µM	4.1µM	.	7.1µM	7.3µM	10µM	?	.
O=C(Nc1ccc(N2CCN(C(=O)c3ccc(Cl)cc3)CC2)cc1)c1ccc([N+](=O)[O-])o1	2.6µM	2.9µM	1.2µM	10µM	13µM	7.1µM	6.5µM	16µM	?	?
O=C(NCc1ccccc1)[C@]1(C(F)(F)F)C[C@H](CCC2CCCCC2)CCCO1	/	/	/	/	.	.	/	/	/	/
O=C(Nc1ccc(F)c(Cl)c1)C1Cc2c(-c3ccc(Cl)cc3)ccnc2O1 (stereo unspecified)	?	16.4µM	?	?	.	15.8µM	10.3µM	?	18.4µM	.
COc1ccc2nc(SCC(=O)Nc3ccc(S(=O)(=O)Nc4nccc(C)n4)cc3)[nH]c2c1	.	?	.	.	.	.	/	/	/	/
Cc1ccc2sc(N(CCCN(C)C)C(=O)CCS(=O)(=O)c3ccccc3)nc2c1C	?	2.3µM	2.6µM	?	6.3µM	5.6µM	?	?	3.3µM	?
CCOc1ncccc1C(=O)OCC(=O)Nc1ccc(C(N)=O)cc1	.	.	.	.	.	.	/	/	/	/
CCc1nc2ccccc2n1CCc1ccccc1	.	.	?	.	.	.	/	/	/	/
